Bioassay records: PubChem BioAssay, National Center for Advancing Translational Sciences (NCATS)
Shown are actives, neighbours in structure and some others; about 18% of the full set was active somewhere.
DT40 TDP1 no CPT: qHTS for Inhibitors of human tyrosyl-DNA phosphodiesterase 1 (TDP1): qHTS in cells in absence of CPT | Potency, µM (highest dose often 46.2 µM), hits mostly inhibitors | hit rate 15% among 420,000 | AID 686978, 2013 | DT40 Tdp1-/- hTDP1 cells, no CPT, ATP luminescence, 48 h; note: nearly all actives have a fitted effect of over 55% in size
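Stably hTDP1-transfected Tdp1-null chicken DT40 cells were treated with library compounds minus camptothecin and grown for at least 48 hr at 37 °C, after which cellular ATP was quantified by luminescence.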
TDP1 block: inhibitors of human tyrosyl-DNA phosphodiesterase TDP1 | Q9NUW8 | recombinant TDP1, AlphaScreen DNA substrate cleavage | Potency, µM (series often up to 130 µM), usual class: inhibitors | hit rate 0.28% among 350,000; note: nearly all actives have a fitted effect of over 40% in size
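Signal: AlphaScreen proximity between streptavidin donor and anti-FITC acceptor beads on intact substrate. Reaction: Tdp1 1 nM, substrate 15 nM final, 5 min RT after 15 min compound preincubation.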
DT40 TDP1 CPT: DT40-hTDP1 cell growth loss with CPT; Potency, µM (top dose mostly 46.2 µM), hits mostly inhibitors; AID 686979; hit rate 12% among 420,000; chicken DT40 Tdp1-/-;hTDP1 cells + 20 nM CPT, ATP luminescence, 48 h; note: nearly all actives have a fitted effect of over 55% in size
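Cell growth measured by CellTiter-Glo luminescence after a minimum 48 h, 37 C compound exposure with 20 nM CPT in Tdp1-knockout DT40 cells stably expressing hTDP1, seeded 400/well; qHTS titration format.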
Six1-Eya2 inh: blocks human Six1 binding to Eya2; Q15475+O00167; AlphaScreen GST-Six1/His-Eya2 binding, biochemical; stronger effect = lower value; activity change, % (no concentration beside the values); hit rate 0.56% among 360,000; AID 651725; in the data active = activity change below about -65%; inconclusive = mostly about -30% to -63%
Target sequence (O00167 whole entry, looked up): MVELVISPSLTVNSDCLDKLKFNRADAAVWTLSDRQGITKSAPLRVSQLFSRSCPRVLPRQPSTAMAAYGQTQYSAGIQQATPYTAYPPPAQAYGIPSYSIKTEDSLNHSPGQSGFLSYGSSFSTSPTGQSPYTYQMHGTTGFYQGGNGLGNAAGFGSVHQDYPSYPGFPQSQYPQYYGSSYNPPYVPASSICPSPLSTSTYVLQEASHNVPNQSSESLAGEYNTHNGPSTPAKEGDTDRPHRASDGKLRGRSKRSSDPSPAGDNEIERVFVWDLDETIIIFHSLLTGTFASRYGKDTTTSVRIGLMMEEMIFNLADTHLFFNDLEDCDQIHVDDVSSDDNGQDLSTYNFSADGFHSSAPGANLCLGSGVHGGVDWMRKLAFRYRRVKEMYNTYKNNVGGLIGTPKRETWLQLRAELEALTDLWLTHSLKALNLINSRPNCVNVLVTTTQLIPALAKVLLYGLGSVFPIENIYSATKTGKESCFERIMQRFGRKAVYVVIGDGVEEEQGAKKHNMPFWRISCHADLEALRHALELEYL
Target sequence (Q15475 whole entry, looked up): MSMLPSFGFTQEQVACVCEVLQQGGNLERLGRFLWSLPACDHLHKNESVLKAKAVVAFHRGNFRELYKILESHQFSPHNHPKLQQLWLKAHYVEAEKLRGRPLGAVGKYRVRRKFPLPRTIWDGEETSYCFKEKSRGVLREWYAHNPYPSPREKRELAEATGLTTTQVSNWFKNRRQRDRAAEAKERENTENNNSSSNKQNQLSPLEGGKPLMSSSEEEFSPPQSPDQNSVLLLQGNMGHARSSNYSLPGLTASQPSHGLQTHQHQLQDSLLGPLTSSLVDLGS
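Compounds are tested against tagged Six1 and Eya2 proteins bridged by glutathione donor and nickel acceptor beads; after a one-hour incubation at 37 °C without light, AlphaScreen emission is recorded.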
CtBP-E1A blk: inhibitors of CtBP/E1A interaction; activity change, % (no concentration beside the values); AID 651724; AlphaScreen GST-E1A/His-CtBP binding, 1536-well; stronger effect = lower value; hit rate 0.49% among 340,000; in the data active = activity change below about -65%; inconclusive = mostly about -30% to -63%
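Protein mix (5X: 125 nM each GST-E1A, His-CtBP) was incubated with pinned compound 2 h at 37 deg C in dark, in 50 mM Tris pH 8.0 buffer with 300 mM NaCl. Glutathione donor and nickel acceptor beads followed; AlphaScreen signal read after 1 h.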
IL-1B inflam inh: inflammasome signaling inhibition, IL-1 beta readout | activity change, % at 57.5 µM | THP-1 LPS/ATP IL-1B secretion, AlphaLISA, 16 h; stronger effect = lower value | hit rate 4.7% among 360,000; in the data active = activity change below about -50%; inconclusive = mostly about -30% to -49%
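Secreted IL-1B measured by AlphaLISA bead assay after 16 h compound exposure of THP-1 cells; compounds (final up to 57.5 uM) added 1 h before LPS (250 ng/mL) and ATP (1.25 mM) stimulation; lower signal means less secretion.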
A number is an active result; – = inactive; ? = inconclusive; · = not tested or not shown. Unless noted, calls come from the whole dose curve; as a rule, active = well fitted curve in the direction sought with a large enough effect; inconclusive = small, poorly fitted or top-dose-only effect, or another doubt; inactive = no such curve, though single readings can be large; an effect the other way counts as inactive or inconclusive.

SMILES	DT40 TDP1 no CPT	TDP1 block	DT40 TDP1 CPT	Six1-Eya2 inh	CtBP-E1A blk	IL-1B inflam inh
COc1cc2nc(N3CCN(c4cc(C)ccc4C)CC3)nc(N)c2cc1OC	7.3µM	·	8.2µM	–	–	-97
COc1ccccc1N(Cc1ccccc1)S(=O)(=O)c1cc(C(=O)O)ccc1Cl	–	–	–	–	–	–
CO[C@@H]1CN(C)C(=O)c2cc(NC(=O)Nc3cc(F)ccc3F)ccc2OC[C@H](C)NC[C@@H]1C	–	·	–	–	–	–
Cc1cccc(NC(=O)c2ccc(N3CCCCC3)c([N+](=O)[O-])c2)n1	13µM	–	?	?	?	–
Cc1cc(Cl)ccc1OCC(=O)NCCOc1nc(N2CCOCC2)nc(N2CCOCC2)n1	20.6µM	–	?	–	–	–
COc1cccc(NS(=O)(=O)c2ccc3[nH]cc(C(=O)NC4CC4)c(=O)c3c2)c1	?	–	–	?	–	–
COc1cc(C(=O)NC(c2ccccc2Cl)c2cc(Cl)c3cccnc3c2O)cc(OC)c1OC (stereo unspecified)	21µM	–	13µM	·	·	·
CN1CCN(c2ccc(-c3cc(NC=O)c4ncc(-c5ccc(F)cc5)n4c3)cc2)CC1	?	·	15µM	–	?	–
CCN(C(C)=O)c1cccc2ccccc12	–	–	–	–	–	–
CCOCCCn1c(=N)c(S(=O)(=O)c2ccccc2)cc2c(=O)n3cc(C)ccc3nc21	16µM	–	?	–	–	–
O=C(c1ccccc1)N1CCN(C2CCCCC2)CC1	?	–	–	–	–	–
CC(C)C[C@@H]1COc2cccc(N3CCC[C@@H]3CO)c2S(=O)(=O)N1	?	·	–	–	–	–
CCOC(=O)[C@H]1[C@H]2COc3cc(OC)ccc3[C@@H]2N2C(=O)c3ccc(F)cc3NC(=O)[C@@]12C	–	–	?	–	–	–
Cc1cccn2c(=O)c3cc(C(=O)NCCc4ccc(S(N)(=O)=O)cc4)n(C)c3nc12	?	–	?	·	·	·
O=C(O)CC(Cc1ccccc1)c1ccc2c(c1)OCO2 (stereo unspecified)	–	–	–	–	–	–
O=C(Cn1nnc(-c2ccc(CN3CCOCC3)cc2)n1)N(c1ccccc1)c1ccccc1	20.6µM	–	18.4µM	–	–	–
N#CC1=C2SCC(O)(c3ccccc3)N2C(=O)CC1c1ccccc1F (stereo unspecified)	8.2µM	–	13µM	–	–	?
Cc1ccccc1CC1(CO)CCCN(C(=O)c2cccc(Cl)c2)C1 (stereo unspecified)	?	–	–	–	·	–
Cc1ccc(C(C)C)c(OCC(=O)N/N=C/c2cccn2C)c1	14.6µM	·	?	–	·	–
Cc1ccc(CN2CCN(Cc3ccon3)CC2CCO)cc1 (stereo unspecified)	–	·	–	–	–	–
COc1ccc(CN2CCCC(CO)(Cc3ccc(F)cc3)C2)c(OC)c1OC (stereo unspecified)	?	·	14.6µM	–	–	–
CC1CN(Cc2cn(C)nc2-c2ccc(Oc3ccccc3)cc2)CCN1C (stereo unspecified)	?	–	?	–	–	-64.4
CCN(CC)C(=O)[C@H]1C[C@H](CC(=O)NCCc2ccccn2)C(=O)N2CCc3c([nH]c4ccc(Cl)cc34)[C@]12C	21µM	–	?	–	–	–
CN1CCN(c2ccc(CNS(=O)(=O)c3ccccc3)cc2)CC1	–	–	–	–	–	·
O=C(Nc1ccccc1)OCCN1CCN(Cc2ccccc2)CCC1=O	–	–	–	–	·	–
SMILES	DT40 TDP1 no CPT	TDP1 block	DT40 TDP1 CPT	Six1-Eya2 inh	CtBP-E1A blk	IL-1B inflam inh
CCN1CCN(Cc2nc3c(c(=O)n(C)c(=O)n3C)n2C(C)C(C)=O)CC1 (stereo unspecified)	–	–	–	–	–	–
CC(C(=O)OCC(=O)NC1CCCCC1)N1C(=O)c2ccccc2C1=O (stereo unspecified)	–	–	–	–	·	–
Clc1cccc(-c2nnc(SC/C=C/c3ccccc3)n2Cc2ccco2)c1	?	–	20.6µM	–	–	-84.4
CCc1nc2cc(NC(=O)C3(C)CCCN(C(C)C)C3)ccc2o1 (stereo unspecified)	–	·	–	–	–	–
CCOC(=O)N1CCC(NC(=O)c2cnn(-c3ccc(OC)cc3)c2C2CCN(C(=O)OC(C)(C)C)CC2)CC1	?	–	18.4µM	·	·	·
Cc1ccc2[nH]c(C)cc(=O)c2c1	·	–	·	·	·	·
CS(=O)(=O)NCCCNc1ccc(Cl)cc1[N+](=O)[O-]	–	–	–	–	–	–
COc1cc2oc3ccc(C#Cc4ccc(N)cc4)cc3c(=O)c2cc1OC	?	·	?	–	–	–
Cc1ccc(-c2nnn(CC(=O)Nc3ccc(S(=O)(=O)N4CCC(C)CC4)cc3)n2)cc1	18µM	–	?	–	–	–
CCn1nc(-c2ccccc2)c(-c2ccccc2)c(C(=O)Nc2ccccc2C#N)c1=O	12µM	–	18µM	·	·	·
CCN(CC)CCOC(=O)c1ccc(NC(=O)c2cc3c(=O)n(CC)c4ccccc4c3s2)cc1	5.17µM	–	5.17µM	·	·	·
O=C(CSc1nc2ccccc2nc1N1CCCCC1)N1CCN(c2ccccc2)CC1	?	·	21µM	–	–	–
CCCCNC(=O)Nc1cc(C)on1	–	–	–	–	–	–
Cc1cc(C)c2nc(NNC(=O)c3ccc(S(=O)(=O)N4CCCC(C)C4)cc3)sc2c1 (stereo unspecified)	4.1µM	–	2.9µM	–	–	–
COc1ccc(OC)c(CNc2ncc(-c3cccc([N+](=O)[O-])c3)n2C)c1	?	·	16.4µM	–	·	?
Cc1ccccc1N(C(=O)c1cccs1)c1nc2ccccc2s1	18.4µM	–	23.1µM	–	–	–
COCC(=O)Nc1cc(C(=O)N2CCC(c3ccccc3)CC2)cc2nc(-c3ccccc3)n(C)c12	?	·	16µM	·	·	·
CN(CCc1ccccc1)C(=O)c1cccc(NC(=O)Cc2cccc(NC(=O)C3CCN(C(=O)C4CCC4)CC3)c2)c1	15µM	·	?	–	–	–
Cc1cc(-c2ccccc2)c2c(n1)sc1c(O)cc(=O)[nH]c12	–	·	–	–	–	–
COc1ccc(/C=C/c2c(-c3ccc(OC)cc3)oc3ccccc23)cc1	–	·	–	–	–	–
CCS(=O)(=O)c1nc2ccccc2n1CC(=O)N1CCOCC1	–	–	–	–	–	–
O=[N+]([O-])c1ccc(O)c(Nc2ncnc3ccc(Br)cc23)c1	11.6µM	·	–	–	–	–
Cc1ccc(S(=O)(=O)NNC(=O)c2csnn2)cc1	–	–	–	–	–	–
Cc1ccc(Cc2c(-c3ccc(C)cc3)nc3c(Cl)cc(C(F)(F)F)cn23)cc1	?	·	?	–	–	–
CCOc1ccc2[nH]c(=O)c(CN(CCOC)C(=O)N3CCOCC3)cc2c1	–	–	–	–	–	–
CC1Sc2ccc(S(=O)(=O)N3CCC(C(=O)NCc4ccc(Cl)cc4)CC3)cc2NC1=O (stereo unspecified)	15µM	–	16µM	–	–	–
O=C(CCC(=O)N/N=C/c1cc(Cl)cc(Cl)c1O)NCc1ccccc1	23µM	–	?	?	–	–
